Several values for one entry are separate records, joined by “and”; a condition that tells them apart may be missing. Equal entries are not always repeated. This is part of a sample that, as a whole, favours compounds with a hit. Of some 83,000 tested, about 20% had one in any assay.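 Single-dose data. Exposure time 48 hours. Values below 10 considered active.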 Activity calls are given as the source filed them.
Legend:
Experiment in all cases: NCI-60 one-dose screen, 48 h (100 = growth as untreated, 0 = no growth, -100 = all killed)
Details in all cases: 10 µM unless noted
SK-MEL-2 melanoma = test system: SK-MEL-2 melanoma
EKVX NSCLC = test system: EKVX NSCLC
SN12C renal = test system: SN12C renal
UO-31 renal = test system: UO-31 renal
TK-10 renal = test system: TK-10 renal
ACHN renal = test system: ACHN renal
CAKI-1 renal = test system: CAKI-1 renal
A498 renal = test system: A498 renal
CCRF-CEM leukemia = test system: CCRF-CEM leukemia
SR leukemia = test system: SR leukemia
RPMI-8226 leukemia = test system: RPMI-8226 leukemia
OVCAR-8 ovarian = test system: OVCAR-8 ovarian
OVCAR-5 ovarian = test system: OVCAR-5 ovarian
OVCAR-4 ovarian = test system: OVCAR-4 ovarian
SK-OV-3 ovarian = test system: SK-OV-3 ovarian
IGROV1 ovarian = test system: IGROV1 ovarian
OVCAR-3 ovarian = test system: OVCAR-3 ovarian
HS 578T breast = test system: HS 578T breast
NCI/ADR-RES ovarian = test system: NCI/ADR-RES ovarian
MOLT-4 leukemia = test system: MOLT-4 leukemia

SMILES | growth (SK-MEL-2 melanoma) | growth (EKVX NSCLC) | growth (SN12C renal) | growth (UO-31 renal) | growth (TK-10 renal) | growth (ACHN renal) | growth (CAKI-1 renal) | growth (A498 renal) | growth (CCRF-CEM leukemia) | growth (SR leukemia) | growth (RPMI-8226 leukemia) | growth (OVCAR-8 ovarian) | growth (OVCAR-5 ovarian) | growth (OVCAR-4 ovarian) | growth (SK-OV-3 ovarian) | growth (IGROV1 ovarian) | growth (OVCAR-3 ovarian) | growth (HS 578T breast) | growth (NCI/ADR-RES ovarian) | growth (MOLT-4 leukemia)
Nc1cc2c(cc1N)-c1ccccc1C2 | 86.3% (inactive) and 111% (inactive) | 67.1% (inactive) and 68% (inactive) | 75.7% (inactive) and 101% (inactive) | 58.8% (inactive) and 73.1% (inactive) | 108% (inactive) | 82.6% (inactive) and 88.3% (inactive) | 56.8% (inactive) and 79.8% (inactive) | 88.2% (inactive) and 103% (inactive) | 18.9% (inactive) and 30.8% (inactive) | 71.1% (inactive) and 90.7% (inactive) | 41.3% (inactive) and 61% (inactive) | 88.9% (inactive) and 89.5% (inactive) | 122% (inactive) and 109% (inactive) | 99.5% (inactive) and 107% (inactive) | 96.9% (inactive) and 95.1% (inactive) | 58.3% (inactive) and 79.2% (inactive) | 98.6% (inactive) and 97.7% (inactive) | 104% (inactive) | 89.4% (inactive) and 90.2% (inactive) | –
CC(=O)c1ccccc1O | 107% (inactive) and 98.5% (inactive) and 111% (inactive) | 99.7% (inactive) and 108% (inactive) and 104% (inactive) | 98.1% (inactive) and 104% (inactive) and 98.7% (inactive) | 80% (inactive) and 90.5% (inactive) and 68.1% (inactive) | 104% (inactive) and 95.9% (inactive) and 95.7% (inactive) | 105% (inactive) and 101% (inactive) and 104% (inactive) | 92.5% (inactive) and 99.4% (inactive) and 87.3% (inactive) | 92.5% (inactive) and 86.6% (inactive) | 107% (inactive) and 104% (inactive) and 101% (inactive) | 79% (inactive) | 106% (inactive) and 103% (inactive) | – | 102% (inactive) and 98.4% (inactive) and 116% (inactive) | – | 114% (inactive) and 102% (inactive) and 101% (inactive) | 102% (inactive) and 105% (inactive) and 101% (inactive) | 114% (inactive) and 109% (inactive) and 106% (inactive) | 95.7% (inactive) and 109% (inactive) and 98.9% (inactive) | 100% (inactive) and 98.6% (inactive) and 103% (inactive) | 88.1% (inactive) and 91.6% (inactive) and 104% (inactive)
CCOc1ccc(Nc2c3ccccc3nc3ccccc23)cc1 | 104% (inactive) and 34% (inactive) and 72.1% (inactive) | 42.8% (inactive) and 42.1% (inactive) | 81.8% (inactive) and 20.6% (inactive) and 27.6% (inactive) | 62.8% (inactive) and 0.768% (active) and 1.99% (active) | 93.3% (inactive) and 35.1% (inactive) and 32.7% (inactive) | 84.9% (inactive) and -30.4% (active) and 6.25% (active) | 91.3% (inactive) and 6.56% (active) and -17% (active) | 73.5% (inactive) and 35.5% (inactive) and 72.8% (inactive) | 99.8% (inactive) and 12.4% (inactive) and 4.91% (active) | 81.6% (inactive) and 7.88% (active) and -40.6% (active) | 81.3% (inactive) and 18% (inactive) and -19.7% (active) | 83.6% (inactive) and 22.9% (inactive) and 36.9% (inactive) | 90.8% (inactive) and 29.4% (inactive) and 47.8% (inactive) | 90.9% (inactive) and 36.4% (inactive) and 37.9% (inactive) | 96.6% (inactive) and 30.7% (inactive) and 40.5% (inactive) | 92.1% (inactive) and 20.4% (inactive) and 16.5% (inactive) | 96.5% (inactive) and 17.9% (inactive) and 35.1% (inactive) | 88.5% (inactive) and 60.2% (inactive) and 61.7% (inactive) | – | –
CC(=O)C(/C=N/C(N)=O)=C(/C)O | 119% (inactive) | 108% (inactive) | 105% (inactive) | 91.1% (inactive) | 105% (inactive) | 99.8% (inactive) | 97.9% (inactive) | 92.7% (inactive) | 97.4% (inactive) | 96.9% (inactive) | 112% (inactive) | – | – | 114% (inactive) | – | 114% (inactive) | 121% (inactive) | 108% (inactive) | 99.4% (inactive) | 111% (inactive)
CC(O)(CC(=O)CC(=O)c1ccccc1)c1ccccc1 (configuration not stated) | 126% (inactive) and 110% (inactive) | 103% (inactive) | 99.3% (inactive) and 85.3% (inactive) | 96.8% (inactive) and 94.2% (inactive) | 98.5% (inactive) and 111% (inactive) | 94.9% (inactive) and 106% (inactive) | 110% (inactive) | 79.9% (inactive) | 95.4% (inactive) and 83% (inactive) | 110% (inactive) and 103% (inactive) | 106% (inactive) and 88.9% (inactive) | – | 102% (inactive) and 103% (inactive) | – | 115% (inactive) and 114% (inactive) | 91.9% (inactive) and 103% (inactive) | 97.6% (inactive) and 99% (inactive) | 102% (inactive) | – | 87.3% (inactive) and 113% (inactive)
c1ccc2cc(C[n+]3ccn(Cc4ccc5ccccc5n4)c3)ccc2c1 | -35.6% (active) and -4.1% (active) | 15.9% (inactive) and 69% (inactive) | 2.29% (active) and 11.9% (inactive) | 98% (inactive) and 86.4% (inactive) | -27% (active) and 80.5% (inactive) | 86.3% (inactive) and 102% (inactive) | 96.2% (inactive) | 49.1% (inactive) and 61.6% (inactive) | 10.8% (inactive) and 40.5% (inactive) | -3.69% (active) and 31.5% (inactive) | 3.76% (active) and 13.1% (inactive) | 1.74% (active) and 23.8% (inactive) | 13.4% (inactive) and 50.9% (inactive) | 11.5% (inactive) and 33.7% (inactive) | -11.7% (active) and 34.2% (inactive) | 11.6% (inactive) and 25.1% (inactive) | -1.69% (active) and 21.7% (inactive) | 27.8% (inactive) and 33% (inactive) | 103% (inactive) and 102% (inactive) | –
CCCCCN(CCCCC)CC(O)c1cc2c(c3ccccc13)CCCC2 (configuration not stated) | 79.1% (inactive) and 97.2% (inactive) | 77.9% (inactive) and 46% (inactive) | 72.1% (inactive) and 75.1% (inactive) | 39.7% (inactive) and 44.7% (inactive) | 87.5% (inactive) and 73.4% (inactive) | 55.8% (inactive) and 49% (inactive) | 34.5% (inactive) and -32% (active) | 108% (inactive) and 39.3% (inactive) | 52.9% (inactive) and 57.2% (inactive) | 11.1% (inactive) and 14.2% (inactive) | 15.4% (inactive) and 34.8% (inactive) | 88.6% (inactive) and 94.3% (inactive) | 66.9% (inactive) and 55.6% (inactive) | 60.9% (inactive) and 59.9% (inactive) | 84.2% (inactive) and 79% (inactive) | 48.9% (inactive) and -1.04% (active) | 71.9% (inactive) and 54.4% (inactive) | 85.6% (inactive) and 2.9% (active) | 70% (inactive) and 63.7% (inactive) | –

Reference: PubChem BioAssay (NCI)
